Data as given in PubChem BioAssay AID1159580 (chemical genetic matrix, 2015).
Several values for one entry are separate records, joined by “and”; a condition that tells them apart may be missing. Equal entries are not always repeated. Out of some 5,500 compounds screened, about 2,000 (36%) were called active. Another 18% or so got no clear call; they are omitted. Cut-off read from the data, not from the text of the source: active = normalized growth mostly below about 0.91 (no sharp cut-off); inconclusive = no clear call, values can overlap the other calls; inactive = mostly above about 0.92. Some of the results follow.

Assay: chemical genetic growth profiling, strain panel (AID 1159580);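 note: tested at 20 µM; growth read once vehicle control cultures reached saturation at 30 °C; 1 = growth at the plate median or of vehicle wells; lower values mean less growth of the strain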
Settings: S. cerevisiae deletion strains, growth OD

Measured: normalized growth

COC(=O)CCC(C)C1CCC2C3CC[C@@H]4C[C@H](O)CC[C@]4(C)C3C[C@H](O)[C@]12C (some centres not stated)
active: locus YAL021C, strain ccr4, stronger effect = lower value 1.11 [resistant] | locus YBL061C, strain skt5, stronger effect = lower value 0.9 | locus YBR023C, strain chs3, stronger effect = lower value 0.909 | locus YDR137W, strain rgp1, stronger effect = lower value 0.754 | locus YDR159W, strain sac3, stronger effect = lower value 0.757 | locus YDR195W, strain ref2 0.802 | locus YDR392W, strain spt3, stronger effect = lower value 0.331 | locus YER155C, strain BEM2 (second series), stronger effect = lower value 0.746 | locus YGR229C, strain SMI1, stronger effect = lower value 0.709 | locus YHR013C, strain ard1, stronger effect = lower value 1.34 [resistant] | locus YHR079C, strain IRE1, stronger effect = lower value 0.826 | locus YHR142W, strain chs7, stronger effect = lower value 0.819 | locus YJL095W, strain BCK1 (second series), stronger effect = lower value 0.867 | locus YJL166W, strain qcr8, stronger effect = lower value 0.892 | locus YLR027C, strain aat2, stronger effect = lower value 0.918 | locus YLR113W, strain HOG1, stronger effect = lower value 0.439 | locus YLR262C, strain YPT6 (second series), stronger effect = lower value 0.776 | locus YLR320W, strain mms22, stronger effect = lower value 0.812 | locus YLR330W, strain CHS5, stronger effect = lower value 0.903 | locus YLR342W, strain FKS1, stronger effect = lower value 0.699 | locus YLR418C, strain cdc73, stronger effect = lower value 0.77 | locus YMR205C, strain PFK2, stronger effect = lower value 0.846 | locus YNL071W, strain lat1, stronger effect = lower value 0.72 | locus YOR184W, strain ser1, stronger effect = lower value 0.853 | locus YOR231W, strain MKK1, stronger effect = lower value 0.814 | locus YPL051W, strain arl3, stronger effect = lower value 0.913 | locus YPL256C, strain CLN2, stronger effect = lower value 0.8
0.923 (inactive) and 0.843 (active): locus YHR030C, strain SLT2, stronger effect = lower value
0.819 (inactive) and 0.826 (active): locus YJL095W, strain BCK1, stronger effect = lower value
inactive: locus YAL013W, strain DEP1, stronger effect = lower value 0.983 | locus YAL026C, strain drs2, stronger effect = lower value 1 | locus YAL030W, strain snc1, stronger effect = lower value 0.987 | locus YBR009C, strain hhf1, stronger effect = lower value 0.925 | locus YBR021W, strain FUR4, stronger effect = lower value 1.01 | locus YBR171W, strain sec66, stronger effect = lower value 1.01 | locus YBR229C, strain ROT2, stronger effect = lower value 0.998 | locus YBR231C, strain swc5, stronger effect = lower value 0.978 | locus YBR279W, strain paf1, stronger effect = lower value 0.996 | locus YCL011C, strain gbp2, stronger effect = lower value 0.966 | locus YCL016C, strain dcc1, stronger effect = lower value 0.967 | locus YCL029C, strain bik1, stronger effect = lower value 1.01 | locus YCL061C, strain MRC1, stronger effect = lower value 0.992 | locus YCL069W, strain vba3, stronger effect = lower value 1.01 | locus YCR088W, strain abp1, stronger effect = lower value 1 | locus YDL005C, strain med2, stronger effect = lower value 0.983 | locus YDL035C, strain GPR1, stronger effect = lower value 0.989 | locus YDL040C, strain nat1, stronger effect = lower value 0.985 | locus YDL074C, strain BRE1, stronger effect = lower value 0.849 | locus YDL101C, strain DUN1, stronger effect = lower value 0.973 | locus YDL134C, strain PPH21, stronger effect = lower value 0.951 | locus YDL185W, strain tfp1, stronger effect = lower value 1.02 | locus YDL192W, strain arf1, stronger effect = lower value 0.922 | locus YDR001C, strain nth1, stronger effect = lower value 0.996 | locus YDR069C, strain doa4, stronger effect = lower value 1.04 | locus YDR101C, strain arx1, stronger effect = lower value 1 | locus YDR162C, strain NBP2, stronger effect = lower value 0.928 | locus YDR297W, strain sur2, stronger effect = lower value 0.986 | locus YDR318W, strain mcm21, stronger effect = lower value 0.993 | locus YDR334W, strain swr1, stronger effect = lower value 1.01 | locus YDR335W, strain msn5, stronger effect = lower value 0.975 | locus YDR388W, stronger effect = lower value 1.02 | locus YDR502C, strain sam2, stronger effect = lower value 1.02 | locus YEL003W, strain gim4, stronger effect = lower value 0.99 | locus YEL037C, strain rad23, stronger effect = lower value 1.01 | locus YEL061C, strain CIN8 (second series), stronger effect = lower value 0.999 | locus YEL061C, strain CIN8, stronger effect = lower value 0.975 | locus YER015W, strain faa2, stronger effect = lower value 1 | locus YER016W, strain bim1, stronger effect = lower value 0.962 | locus YER110C, stronger effect = lower value 1.02 | locus YER111C, strain swi4, stronger effect = lower value 0.996 | locus YER155C, strain BEM2, stronger effect = lower value 0.955 | locus YER167W, strain BCK2, stronger effect = lower value 1.01 | locus YFR010W, strain ubp6, stronger effect = lower value 1.04 | locus YGL078C, strain dbp3, stronger effect = lower value 1.02 | locus YGL086W, strain mad1, stronger effect = lower value 0.997 | locus YGL167C, strain pmr1, stronger effect = lower value 0.971 | locus YGL173C, strain kem1, stronger effect = lower value 0.992 | locus YGL227W, strain vid30, stronger effect = lower value 1 | locus YGL240W, strain doc1, stronger effect = lower value 0.928 | locus YGL248W, strain PDE1, stronger effect = lower value 0.95 | locus YGL253W, strain hxk2, stronger effect = lower value 0.985 | locus YGR135W, strain pre9, stronger effect = lower value 1.01 | locus YGR252W, strain gcn5, stronger effect = lower value 0.887 | locus YHR027C, strain rpn1, stronger effect = lower value 1 | locus YHR079C, strain IRE1 (second series), stronger effect = lower value 1 | locus YHR094C, strain hxt1, stronger effect = lower value 1.03 | locus YHR129C, strain ARP1, stronger effect = lower value 0.955 | locus YHR200W, strain rpn10, stronger effect = lower value 1.02 | locus YIL066C, strain RNR3, stronger effect = lower value 0.923 | locus YIL073C, strain SPO22, stronger effect = lower value 1.27 | locus YIL125W, strain kgd1, stronger effect = lower value 1.01 | locus YIR030C, strain dcg1, stronger effect = lower value 1.01 | locus YJL092W, strain hpr5, stronger effect = lower value 1 | locus YJL115W, strain asf1, stronger effect = lower value 1.01 | locus YJL129C, strain trk1, stronger effect = lower value 0.934 | locus YJL134W, strain LCB3, stronger effect = lower value 1.01 | locus YJL154C, strain vps35, stronger effect = lower value 1.01 | locus YJL164C, strain tpk1, stronger effect = lower value 0.957 | locus YJL168C, strain set2, stronger effect = lower value 1.01 | locus YJL187C, strain SWE1 (second series), stronger effect = lower value 0.979 | locus YJL187C, strain SWE1, stronger effect = lower value 0.995 | locus YJR043C, strain POL32, stronger effect = lower value 1.02 | locus YJR066W, strain TOR1, stronger effect = lower value 0.941 | locus YKL009W, strain mrt4, stronger effect = lower value 0.959 | locus YKL068W, stronger effect = lower value 0.993 | locus YKL085W, strain MDH1 (second series), stronger effect = lower value 0.991 | locus YKL085W, strain MDH1, stronger effect = lower value 0.991 | locus YKL160W, strain elf1, stronger effect = lower value 0.92 | locus YKL190W, strain CNB1, stronger effect = lower value 1.02 | locus YKR001C, strain vps1, stronger effect = lower value 0.931 | locus YKR026C, strain gcn3, stronger effect = lower value 1 | locus YKR091W, strain srl3, stronger effect = lower value 0.993 | locus YLL001W, strain dnm1, stronger effect = lower value 0.99 | locus YLL026W, stronger effect = lower value 0.986 | locus YLL041C, strain sdh2, stronger effect = lower value 1.01 | locus YLR039C, strain RIC1, stronger effect = lower value 0.88 | locus YLR058C, strain SHM2, stronger effect = lower value 0.972 | locus YLR102C, strain apc9, stronger effect = lower value 1.01 | locus YLR221C, strain rsa3, stronger effect = lower value 0.932 | locus YLR258W, strain gsy2, stronger effect = lower value 0.958 | locus YLR262C, strain YPT6, stronger effect = lower value 0.792 | locus YLR268W, strain sec22, stronger effect = lower value 1 | locus YLR342W, strain FKS1 (second series), stronger effect = lower value 0.933 | locus YLR357W, strain rsc2, stronger effect = lower value 0.982 | locus YLR370C, strain arc18, stronger effect = lower value 0.998 | locus YLR371W, strain rom2, stronger effect = lower value 1.01 | locus YLR384C, strain iki3, stronger effect = lower value 0.992 | locus YML016C, strain PPZ1, stronger effect = lower value 1.05 | locus YML032C, strain rad52, stronger effect = lower value 0.981 | locus YML120C, strain ndi1, stronger effect = lower value 0.988 | locus YML124C, strain tub3, stronger effect = lower value 1 | locus YMR058W, strain fet3, stronger effect = lower value 0.976 | locus YMR078C, strain ctf18, stronger effect = lower value 1.01 | locus YMR125W, strain sto1, stronger effect = lower value 0.983 | locus YMR129W, stronger effect = lower value 1 | locus YMR223W, strain ubp8, stronger effect = lower value 0.98 | locus YMR231W, strain pep5, stronger effect = lower value 0.977 | locus YMR263W, strain SAP30, stronger effect = lower value 0.998 | locus YMR307W, strain GAS1, stronger effect = lower value 0.843 | locus YNL067W, strain RPL9B, stronger effect = lower value 0.98 | locus YNL153C, strain GIM3, stronger effect = lower value 0.982 | locus YNL183C, strain NPR1, stronger effect = lower value 0.908 | locus YNL209W, strain ssb2, stronger effect = lower value 1 | locus YNL233W, strain BNI4, stronger effect = lower value 0.927 | locus YNL248C, strain rpa49, stronger effect = lower value 1.04 | locus YNL250W, strain rad50, stronger effect = lower value 1.04 | locus YNL271C, strain bni1, stronger effect = lower value 1.01 | locus YNL298W, strain CLA4, stronger effect = lower value 1.05 | locus YNL307C, strain MCK1, stronger effect = lower value 0.917 | locus YNL322C, strain KRE1 (second series), stronger effect = lower value 0.999 | locus YNL322C, strain KRE1, stronger effect = lower value 1.01 | locus YNR049C, strain mso1, stronger effect = lower value 0.99 | locus YNR052C, strain pop2, stronger effect = lower value 0.971 | locus YOL006C, strain TOP1, stronger effect = lower value 0.909 | locus YOL012C, strain htz1 0.571 | locus YOL147C, strain pex11, stronger effect = lower value 1.02 | locus YOR001W, strain rrp6, stronger effect = lower value 0.995 | locus YOR061W, strain CKA2, stronger effect = lower value 0.999 | locus YOR069W, strain VPS5, stronger effect = lower value 1.02 | locus YOR070C, strain gyp1, stronger effect = lower value 0.971 | locus YOR080W, strain dia2, stronger effect = lower value 1.01 | locus YOR083W, strain WHI5, stronger effect = lower value 0.984 | locus YOR106W, strain vam3, stronger effect = lower value 0.933 | locus YOR136W, strain idh2, stronger effect = lower value 1.01 | locus YOR144C, strain elg1, stronger effect = lower value 1.01 | locus YOR265W, strain rbl2, stronger effect = lower value 0.98 | locus YOR270C, strain vph1, stronger effect = lower value 0.99 | locus YOR290C, strain snf2, stronger effect = lower value 1.01 | locus YOR316C, strain cot1, stronger effect = lower value 1.01 | locus YPL078C, strain atp4, stronger effect = lower value 0.943 | locus YPL106C, strain sse1, stronger effect = lower value 0.989 | locus YPL240C, strain hsp82, stronger effect = lower value 0.992 | locus YPR119W, strain clb2, stronger effect = lower value 0.994 | locus YPR141C, strain kar3, stronger effect = lower value 1.01 | locus YPR163C, strain tif3, stronger effect = lower value 1.02 | locus YPR167C, strain met16, stronger effect = lower value 1.02 | strain wtn01, stronger effect = lower value 1.03
